Measurements: ChEMBL document CHEMBL3988442, “University of Dundee, Small-Polar-MMV Screening Library” (2021)
For part of these data: Potency and affinity values are given separately.

Tests used:
Parameters in all cases: scale not given: direction of the effect not stated beside the values
[1] = target: Protein translocase subunit SecA (Escherichia coli (strain K12)) (UniProt P10408); assay: Assay to Identify E. coli SecA ATPase Inhibitors; format: functional; settings: 30 µM
[2] = target: T1, Ubiquitin-activating enzyme e1, putative (Leishmania donovani (strain BPK282A1)) (UniProt E9BSI1); assay: Leishmania donovani Ubiquitin Activating Enzyme (LdE1); format: functional; settings: 30 µM
T1 sequence (whole entry): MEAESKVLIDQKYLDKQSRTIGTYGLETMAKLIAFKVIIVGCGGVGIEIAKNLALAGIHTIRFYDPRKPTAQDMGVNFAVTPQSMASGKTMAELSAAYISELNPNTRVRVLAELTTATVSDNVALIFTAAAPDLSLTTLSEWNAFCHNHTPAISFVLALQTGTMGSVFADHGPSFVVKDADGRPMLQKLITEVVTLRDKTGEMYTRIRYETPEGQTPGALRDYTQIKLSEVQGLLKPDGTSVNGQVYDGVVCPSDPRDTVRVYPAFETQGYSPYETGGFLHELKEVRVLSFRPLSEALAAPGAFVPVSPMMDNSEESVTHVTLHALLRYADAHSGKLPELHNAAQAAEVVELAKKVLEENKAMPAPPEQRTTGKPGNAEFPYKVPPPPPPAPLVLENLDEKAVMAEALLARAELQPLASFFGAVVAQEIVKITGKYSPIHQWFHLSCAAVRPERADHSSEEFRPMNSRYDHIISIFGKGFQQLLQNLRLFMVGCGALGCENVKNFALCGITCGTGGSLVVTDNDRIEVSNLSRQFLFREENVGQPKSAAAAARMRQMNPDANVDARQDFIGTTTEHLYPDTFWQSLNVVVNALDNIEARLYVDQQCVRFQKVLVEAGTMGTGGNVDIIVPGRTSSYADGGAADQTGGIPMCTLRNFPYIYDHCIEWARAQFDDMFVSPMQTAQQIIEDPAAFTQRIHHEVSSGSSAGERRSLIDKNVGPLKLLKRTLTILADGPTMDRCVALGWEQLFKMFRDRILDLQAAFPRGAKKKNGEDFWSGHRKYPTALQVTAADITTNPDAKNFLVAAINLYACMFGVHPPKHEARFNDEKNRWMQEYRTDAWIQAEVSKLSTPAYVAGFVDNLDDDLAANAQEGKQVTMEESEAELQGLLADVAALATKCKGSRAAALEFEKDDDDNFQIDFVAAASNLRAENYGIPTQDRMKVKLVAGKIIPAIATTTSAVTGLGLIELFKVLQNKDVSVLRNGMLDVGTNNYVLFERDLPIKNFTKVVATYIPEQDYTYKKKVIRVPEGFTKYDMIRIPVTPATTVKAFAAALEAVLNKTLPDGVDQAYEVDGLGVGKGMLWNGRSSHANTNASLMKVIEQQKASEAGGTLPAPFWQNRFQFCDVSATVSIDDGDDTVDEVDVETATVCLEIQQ

[3] = target: AMP-activated protein kinase, AMPK (Homo sapiens) (UniProt P54646+O43741+P54619+Q9UGJ0+Q9Y478+Q13131+Q9UGI9); assay: AMP-dependent Kinase enzyme assay. An in vitro enzyme assay that detects ADP turnover that is directly proportional to AMPK activity. This uses naive AMPK that is activated during the assay with MK-8722; format: functional; settings: 30 µM
[4] = target: Sialic acid-binding Ig-like lectin 9 (Homo sapiens) (UniProt Q9Y336); assay: Hs-Siglec9 ALPHAscreen SOP 20170721; settings: 10 µM
Sequence of Sialic acid-binding Ig-like lectin 9 (Homo sapiens) (Q9Y336 whole entry): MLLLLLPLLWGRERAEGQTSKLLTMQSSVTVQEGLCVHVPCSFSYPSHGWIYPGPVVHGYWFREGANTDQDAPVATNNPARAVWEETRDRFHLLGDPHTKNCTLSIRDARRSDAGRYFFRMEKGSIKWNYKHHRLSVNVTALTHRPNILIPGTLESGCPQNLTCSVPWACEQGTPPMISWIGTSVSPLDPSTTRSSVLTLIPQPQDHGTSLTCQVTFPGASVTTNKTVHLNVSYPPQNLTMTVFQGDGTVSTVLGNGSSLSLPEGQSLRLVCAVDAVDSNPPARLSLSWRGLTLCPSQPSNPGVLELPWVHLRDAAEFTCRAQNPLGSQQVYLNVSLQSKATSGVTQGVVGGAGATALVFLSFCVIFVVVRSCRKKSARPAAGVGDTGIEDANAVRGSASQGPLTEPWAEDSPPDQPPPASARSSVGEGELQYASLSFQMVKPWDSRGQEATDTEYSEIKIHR

Trypanosoma cruzi = assay: Trypanosoma cruzi phosphomannomutase and mannose-1-phosphate guanylyltransferase assay; format: functional; settings: 10 µM
[5] = target: T2, Arginase-2, mitochondrial (Homo sapiens) (UniProt P78540); assay: in vitro enzyme assay to detect the production of urea directly proportional to the activity of Arginase II; format: functional; settings: 33.3 µM; further: in the data most compounds retested in dose-response had high values
T2 sequence (whole entry): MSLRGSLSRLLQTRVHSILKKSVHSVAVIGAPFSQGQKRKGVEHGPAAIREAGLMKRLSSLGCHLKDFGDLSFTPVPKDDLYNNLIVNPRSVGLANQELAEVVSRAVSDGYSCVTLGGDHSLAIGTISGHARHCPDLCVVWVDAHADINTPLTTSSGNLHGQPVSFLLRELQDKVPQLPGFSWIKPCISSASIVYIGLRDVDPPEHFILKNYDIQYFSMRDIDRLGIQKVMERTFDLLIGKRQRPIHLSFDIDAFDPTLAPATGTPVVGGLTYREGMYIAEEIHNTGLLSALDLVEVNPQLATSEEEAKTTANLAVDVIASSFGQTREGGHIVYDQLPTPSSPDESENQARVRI

[6] = target: T3, Proteasome subunit beta (Trypanosoma cruzi) (UniProt O96673); assay: Trypanosoma cruzi proteasome chymotrypsin-like activity (TcProtChymo) assay.; further: in the data most compounds retested in dose-response had high values; format: functional; settings: 9.37 µM
T3 sequence (whole entry): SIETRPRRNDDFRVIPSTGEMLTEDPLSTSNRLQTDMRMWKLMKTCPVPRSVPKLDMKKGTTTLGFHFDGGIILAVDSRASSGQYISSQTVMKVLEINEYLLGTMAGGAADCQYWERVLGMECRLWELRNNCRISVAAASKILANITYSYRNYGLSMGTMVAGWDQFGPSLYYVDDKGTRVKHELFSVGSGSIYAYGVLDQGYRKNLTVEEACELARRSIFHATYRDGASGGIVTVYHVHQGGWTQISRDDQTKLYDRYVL

Homo sapiens = species on record: Homo sapiens; assay: To identify inhibition of the IFN signalling (Jak-Stat) pathway via expression of an eGFP reporter gene under the control of an IFN-stimulated response element (ISRE) containing MxA promoter.; format: functional; settings: 30 µM
[7] = target: T4, Tyrosyl-tRNA synthetase, putative (Trypanosoma cruzi (strain CL Brener)) (UniProt Q4DSP6); assay: Trypanosoma cruzi tyrosyl tRNA synthetase (TcYRS) _High Tyrosine SOP; format: functional; settings: 30 µM; further: in the data most compounds retested in dose-response had high values
T4 sequence (whole entry): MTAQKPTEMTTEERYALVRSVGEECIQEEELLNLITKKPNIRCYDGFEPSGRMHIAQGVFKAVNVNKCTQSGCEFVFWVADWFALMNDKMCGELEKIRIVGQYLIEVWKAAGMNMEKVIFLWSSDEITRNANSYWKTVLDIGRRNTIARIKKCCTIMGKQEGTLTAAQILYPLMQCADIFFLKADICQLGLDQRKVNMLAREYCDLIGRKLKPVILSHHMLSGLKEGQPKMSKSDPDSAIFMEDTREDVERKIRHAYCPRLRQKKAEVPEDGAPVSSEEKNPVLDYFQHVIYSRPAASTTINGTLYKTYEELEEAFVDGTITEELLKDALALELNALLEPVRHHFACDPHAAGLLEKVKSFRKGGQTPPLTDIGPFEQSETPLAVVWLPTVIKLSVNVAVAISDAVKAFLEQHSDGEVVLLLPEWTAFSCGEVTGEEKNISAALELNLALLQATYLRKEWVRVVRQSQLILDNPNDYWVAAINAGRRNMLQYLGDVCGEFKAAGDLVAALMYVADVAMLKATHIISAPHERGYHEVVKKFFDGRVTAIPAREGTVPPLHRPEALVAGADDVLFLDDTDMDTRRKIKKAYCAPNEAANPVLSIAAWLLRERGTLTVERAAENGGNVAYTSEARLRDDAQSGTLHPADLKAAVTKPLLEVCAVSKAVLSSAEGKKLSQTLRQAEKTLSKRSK

[8] = target: T4, Tyrosyl-tRNA synthetase, putative (Trypanosoma cruzi (strain CL Brener)); assay: Trypanosoma cruzi tyrosyl tRNA synthetase (TcYRS) SOP; format: functional; settings: 30 µM
[9] = target: Chromo domain-containing protein 1 (Saccharomyces cerevisiae (strain ATCC 204508 / S288c) (Baker's yeast)) (UniProt P32657); assay: ScCHD-1 Enzyme Inhibition Assay; format: functional; settings: 30 µM; further: in the data most compounds retested in dose-response had high values
Sequence of Chromo domain-containing protein 1 (Saccharomyces cerevisiae (strain ATCC 204508 / S288c) (Baker's yeast)) (P32657 whole entry, the tested form may be a part): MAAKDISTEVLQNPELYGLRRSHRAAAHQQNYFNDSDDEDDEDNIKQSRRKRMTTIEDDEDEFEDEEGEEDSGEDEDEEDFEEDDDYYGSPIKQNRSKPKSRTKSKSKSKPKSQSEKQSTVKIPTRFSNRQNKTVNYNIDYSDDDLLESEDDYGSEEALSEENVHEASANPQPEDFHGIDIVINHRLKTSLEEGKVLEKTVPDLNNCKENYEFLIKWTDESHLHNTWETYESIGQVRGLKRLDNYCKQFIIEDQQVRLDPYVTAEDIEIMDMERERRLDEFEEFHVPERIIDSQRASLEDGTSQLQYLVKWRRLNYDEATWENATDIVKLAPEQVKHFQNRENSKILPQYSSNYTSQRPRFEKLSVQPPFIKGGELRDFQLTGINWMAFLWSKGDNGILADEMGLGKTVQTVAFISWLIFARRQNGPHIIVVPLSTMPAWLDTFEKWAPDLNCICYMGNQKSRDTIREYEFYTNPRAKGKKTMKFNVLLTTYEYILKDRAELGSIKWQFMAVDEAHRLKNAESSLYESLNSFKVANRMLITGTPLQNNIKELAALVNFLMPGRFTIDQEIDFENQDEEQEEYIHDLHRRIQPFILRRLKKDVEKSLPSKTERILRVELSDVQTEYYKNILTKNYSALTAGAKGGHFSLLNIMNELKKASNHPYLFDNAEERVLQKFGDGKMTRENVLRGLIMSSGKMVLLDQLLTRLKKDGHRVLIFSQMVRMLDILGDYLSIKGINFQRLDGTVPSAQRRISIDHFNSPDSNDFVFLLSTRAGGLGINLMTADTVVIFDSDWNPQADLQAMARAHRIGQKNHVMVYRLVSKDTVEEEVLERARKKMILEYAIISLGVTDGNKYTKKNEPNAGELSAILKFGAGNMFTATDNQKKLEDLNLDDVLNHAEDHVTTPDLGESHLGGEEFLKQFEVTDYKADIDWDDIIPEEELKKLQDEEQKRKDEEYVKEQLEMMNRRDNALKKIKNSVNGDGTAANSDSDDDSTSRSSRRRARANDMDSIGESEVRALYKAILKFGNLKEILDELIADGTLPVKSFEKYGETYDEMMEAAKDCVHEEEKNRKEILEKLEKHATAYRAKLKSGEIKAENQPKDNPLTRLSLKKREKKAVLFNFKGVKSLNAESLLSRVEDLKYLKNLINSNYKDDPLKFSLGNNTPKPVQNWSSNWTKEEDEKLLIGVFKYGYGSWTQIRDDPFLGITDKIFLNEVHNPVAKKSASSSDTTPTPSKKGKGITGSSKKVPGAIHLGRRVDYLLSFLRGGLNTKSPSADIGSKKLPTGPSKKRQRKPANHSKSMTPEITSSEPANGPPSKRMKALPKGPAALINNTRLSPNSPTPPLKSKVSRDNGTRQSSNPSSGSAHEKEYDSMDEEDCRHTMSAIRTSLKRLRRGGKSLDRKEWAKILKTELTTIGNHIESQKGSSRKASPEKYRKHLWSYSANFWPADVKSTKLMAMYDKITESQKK

Sequence of Protein translocase subunit SecA (Escherichia coli (strain K12)) (P10408 whole entry): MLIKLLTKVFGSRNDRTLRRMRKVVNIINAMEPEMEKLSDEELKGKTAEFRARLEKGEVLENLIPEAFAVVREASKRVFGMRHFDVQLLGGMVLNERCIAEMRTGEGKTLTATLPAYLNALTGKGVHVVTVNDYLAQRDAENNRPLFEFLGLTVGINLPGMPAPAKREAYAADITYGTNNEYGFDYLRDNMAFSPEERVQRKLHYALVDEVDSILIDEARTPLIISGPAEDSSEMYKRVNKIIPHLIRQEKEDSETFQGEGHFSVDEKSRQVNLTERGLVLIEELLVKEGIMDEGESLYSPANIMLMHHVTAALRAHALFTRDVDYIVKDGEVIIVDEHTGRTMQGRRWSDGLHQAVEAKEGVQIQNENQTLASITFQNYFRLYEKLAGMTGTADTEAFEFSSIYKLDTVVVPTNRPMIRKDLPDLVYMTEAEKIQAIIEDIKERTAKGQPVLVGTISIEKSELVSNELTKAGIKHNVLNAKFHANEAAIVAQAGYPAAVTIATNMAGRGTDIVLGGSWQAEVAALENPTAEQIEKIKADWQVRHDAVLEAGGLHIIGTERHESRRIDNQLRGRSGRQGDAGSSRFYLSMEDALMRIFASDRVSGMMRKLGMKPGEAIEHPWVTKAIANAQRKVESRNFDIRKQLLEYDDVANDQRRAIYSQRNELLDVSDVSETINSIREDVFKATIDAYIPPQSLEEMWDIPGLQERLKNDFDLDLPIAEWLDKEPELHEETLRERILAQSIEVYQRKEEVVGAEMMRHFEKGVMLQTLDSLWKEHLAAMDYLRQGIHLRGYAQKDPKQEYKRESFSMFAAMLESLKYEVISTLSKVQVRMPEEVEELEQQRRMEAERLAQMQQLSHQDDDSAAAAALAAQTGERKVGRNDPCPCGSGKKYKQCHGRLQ

Compound	Percent Effect [1]	Percent Effect [2]	Percent Effect [3]	Percent Effect [4]	Percent Effect (Trypanosoma cruzi)	Percent Effect [5]	Percent Effect [6]	Percent Effect (Homo sapiens)	Percent Effect [7]	Percent Effect [8]	Percent Effect [9]
CC1CCN(c2ncc3c(n2)CN(c2ccccc2)C3=O)CC1	-5.32%	5.2%	-0.285%	2.67%	-5.8%	-30.3%	-5.82%	-2.62%	2.15%	11.1%	5.77%
CN(Cc1cccnc1)CC1CCCN1c1cccnn1 (stereo unspecified)	4.47%	18.2%	-2.81%	-14.9%	-5.58%	0.21%	13.7%	27.4%	7.62%	18.8%	-18.6%
Fc1ccccc1-c1noc2c1CN(CC1CC1)CC2	-0.719%	13.7%	1.26%	4.91%	5.68%	1.36%	17%	11.6%	7.53%	20%	-0.386%
Cc1cc(N2CCC(c3nnc(CN(C)C)n3C3CC3)CC2)ccn1	-5.32%	-1.39%	34.9%	-1.61%	-4.37%	-0.883%	16.1%	-6.01%	1.05%	-5.13%	-4.13%
CC(C)(C)c1nnc(CN2CCOC(Cn3cccn3)C2)o1 (stereo unspecified)	-3.67%	15.2%	-3.73%	9.59%	5.38%	1.9%	5.16%	14.4%	5.42%	16.5%	-5.63%
Cc1nc(N2CCN(C)CC2)ncc1C(=O)N1CCC(O)(CO)CC1	-6.99%	5.41%	51.9%	4.12%	2.25%	0.744%	0.944%	9.71%	6.45%	13.6%	-3.95%
COCc1nn(C(C)C)c2c1CCN(Cc1cccs1)C2	-0.481%	11%	1.5%	8.32%	0.198%	-0.798%	12.4%	-11.8%	7.29%	16.1%	-1.6%
CCN1C[C@@H]2[C@@H](OC)CCN(S(=O)(=O)c3ccccc3F)[C@@H]2C1	-2.71%	5.33%	11.3%	0.304%	-2.56%	4.43%	0.793%	4.67%	-1.06%	3.85%	-0.244%
Cc1ccc(CN2CCC3(CC(C(=O)NCC4CC4)=NO3)C2)cc1C (stereo unspecified)	-4.16%	2.67%	7.69%	-4.65%	-4.05%	-64%	0.684%	2%	0%	7.5%	-7.33%
C=Cn1ncc(CN2C[C@@H]3CCCN3C[C@H]2CCSC)c1C	-0.255%	1.35%	5.26%	9.13%	4.94%	-1.16%	9.36%	15.9%	1.07%	1.3%	-6.62%
CN(Cc1ccc(F)cc1)CC1(O)CCN(C(=O)c2ccccc2)C1 (stereo unspecified)	-1.26%	4.05%	9.4%	2.19%	-8.1%	1.16%	9.98%	15.7%	2.15%	6.49%	13.1%
COCC(=O)N1CCC(c2cccc(Cc3ccc(F)cc3)n2)CC1	0.623%	9.46%	7.38%	-1.91%	-6.13%	3.94%	5.15%	22.7%	2.15%	11.7%	-12.4%
NC(=O)c1ccc2c(c1)nc1n2CCN(Cc2ccccc2)C1	-6.79%	15.8%	5.45%	5.68%	3.8%	-20.1%	12%	5.05%	4.25%	10.4%	6.79%
Cc1nccn1-c1cccc(C2CCCN(C3CCCCC3)C2)n1 (stereo unspecified)	-7.63%	-4.05%	3.56%	-0.877%	2.17%	4.41%	14.8%	2.91%	22.6%	27.3%	-10.9%
O=C(NCc1ccco1)[C@@]12CCO[C@@H]1CCN(CCN1CCCC1)C2	-6.16%	16%	-5.27%	-2.5%	5.21%	-51.1%	18.5%	-5.93%	6.25%	22.5%	-12%
C1CC(CN2CCO[C@H]3[C@H](OCC4CC4)CC[C@@H]32)CCO1	-7.62%	2.7%	-2.6%	-1.5%	-2.93%	2.08%	16.3%	7.72%	5.94%	3.66%	-1.93%
Cc1cc(NC(=O)NCc2cccnc2OC(C)C)n(C)n1	-2.88%	8.86%	1.26%	3.66%	0.103%	-1.07%	19.4%	4.52%	3.12%	12.7%	-22.1%
CCc1nc(CN2CCN(C(=O)CCc3ccccc3)CC2)cs1	-6.36%	19%	-2.93%	5.39%	-1.95%	2.8%	16.5%	3.67%	-1.04%	17.7%	-23.8%
Cc1nccnc1CN1CCC2(CCCN(C3CCOCC3)C2=O)C1 (stereo unspecified)	-2.05%	-2.74%	-4.08%	1.19%	2.98%	-2.79%	12.8%	13.9%	5.21%	6.17%	0.026%
CCCC(=O)N1CC[C@@H]2[C@H](CC1)N(Cc1cccnc1)CCS2(=O)=O	-8.11%	5.41%	3.63%	-1.04%	-0.586%	2.5%	6.85%	0.118%	8.91%	8.54%	-3.88%
CC(=O)Nc1c(C)cnn1Cc1cc(F)ccc1F	-3.16%	0%	0.653%	2.06%	-3.99%	1.56%	2.09%	12.2%	2.73%	6.17%	-0.196%
